This is an account of results in PubChem BioAssay (NCATS).

In assay [1] the target is Lysosomal acid glucosylceramidase (Homo sapiens) (UniProt P04062). As to the kind of experiment: Glucocerebrosidase-p2 (AID 348; in the data active = potency below about 10 µM; note: potency is the fitted concentration of half-maximal effect). Particulars: purified GBA, blue fluorogenic substrate, 40 min. The essentials: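 Compounds titrated from 0.6 nM upwards against 0.2 nM enzyme in pH 5.9 citric acid/KH2PO4, taurocholate, tween-20; blue fluorogenic substrate 80 uM, 40 min room temperature, stopped and read Ex 365/Em 440 for AC50.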
Sequence of Lysosomal acid glucosylceramidase (Homo sapiens) (P04062 whole entry, looked up): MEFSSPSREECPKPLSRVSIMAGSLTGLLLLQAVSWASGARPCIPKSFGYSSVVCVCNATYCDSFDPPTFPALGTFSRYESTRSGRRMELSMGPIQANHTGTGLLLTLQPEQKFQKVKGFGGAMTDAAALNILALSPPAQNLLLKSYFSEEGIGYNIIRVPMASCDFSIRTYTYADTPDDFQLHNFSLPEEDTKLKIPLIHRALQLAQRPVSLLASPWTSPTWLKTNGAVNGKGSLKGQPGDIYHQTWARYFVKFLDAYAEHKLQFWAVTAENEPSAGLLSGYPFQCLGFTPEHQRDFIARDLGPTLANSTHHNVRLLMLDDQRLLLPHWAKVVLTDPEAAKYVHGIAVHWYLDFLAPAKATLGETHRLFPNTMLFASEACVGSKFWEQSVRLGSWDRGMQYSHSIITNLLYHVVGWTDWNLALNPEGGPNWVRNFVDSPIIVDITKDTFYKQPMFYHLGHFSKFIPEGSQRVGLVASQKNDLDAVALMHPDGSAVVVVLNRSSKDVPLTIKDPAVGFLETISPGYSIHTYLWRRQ

For assay [2], the target named is Cytochrome P450 1A2 (Homo sapiens) (UniProt P05177). Nature of the assay: p450-cyp1a2 (AID 410; calls by dose curve; note: potency is the fitted concentration of half-maximal effect). The conditions noted are these: recombinant CYP1A2, luciferin-ME demethylation, luminescence; series mostly up to 57 µM. In outline:
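Human CYP1A2 (20nM) demethylated Luciferin-ME at its Km (100uM) in 100mM KPO4. After 10 min compound preincubation, NADPH regeneration ran the reaction 60 min at room temperature. Luciferin was read by luminescence, normalized to 57 uM furafylline.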

The nature of assay [3]: NFAT Signaling Pathway (AID 444).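 Note: carbachol stimulus at about its EC50 of 1 µM final; % is set by controls: 0 for no effect and ±100 for the full control effect.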 The conditions noted are these: Jurkat NFAT-bla M1, carbachol, beta-lactamase ratio, 5 h; at 7.69 µM (top of the series) unless noted. In outline:
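Jurkat cells carrying an NFAT-driven β-lactamase reporter and co-transfected muscarinic M1 receptor were treated with compound plus carbachol (1 uM final, an EC50 level) for 5 h at 37 °C. CCF4 loading followed for 1 h at RT; 460/530 nm ratio gave %activity.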

The nature of assay [4]: Stat Signaling Pathway (AID 446).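 Note: ME-180 cervical cancer cells given 40 pM IL-6 alongside compound; SIE-controlled beta-lactamase reporter measured as 460/530 nm FRET emission ratio; % is set by controls: 0 for no effect and ±100 for the full control effect.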 Particulars: ME-180 SIE beta-lactamase reporter, IL-6 stimulated, 5 h; at 7.69 µM (top of the series) unless noted. In outline: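 Screening format detects activators and inhibitors alike: ME-180 SIE-bla cells stimulated at 40 pM IL-6 for 5 hrs with compound, then dual-emission beta-lactamase read at 405 nm excitation.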
The target in assay [5] is Glucocorticoid receptor (Homo sapiens) (UniProt P04150). Nature of the assay: GR-GFP Redistribution (AID 450;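 active = compounds whose dose series gives a full or clear partial fitted curve of increased nuclear translocation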; note: potency is the fitted concentration of half-maximal effect). Particulars: U2OS GR-GFP nuclear translocation, laser cytometry, 2 h.
Sequence of Glucocorticoid receptor (Homo sapiens) (P04150 whole entry, looked up, the tested form may be a part): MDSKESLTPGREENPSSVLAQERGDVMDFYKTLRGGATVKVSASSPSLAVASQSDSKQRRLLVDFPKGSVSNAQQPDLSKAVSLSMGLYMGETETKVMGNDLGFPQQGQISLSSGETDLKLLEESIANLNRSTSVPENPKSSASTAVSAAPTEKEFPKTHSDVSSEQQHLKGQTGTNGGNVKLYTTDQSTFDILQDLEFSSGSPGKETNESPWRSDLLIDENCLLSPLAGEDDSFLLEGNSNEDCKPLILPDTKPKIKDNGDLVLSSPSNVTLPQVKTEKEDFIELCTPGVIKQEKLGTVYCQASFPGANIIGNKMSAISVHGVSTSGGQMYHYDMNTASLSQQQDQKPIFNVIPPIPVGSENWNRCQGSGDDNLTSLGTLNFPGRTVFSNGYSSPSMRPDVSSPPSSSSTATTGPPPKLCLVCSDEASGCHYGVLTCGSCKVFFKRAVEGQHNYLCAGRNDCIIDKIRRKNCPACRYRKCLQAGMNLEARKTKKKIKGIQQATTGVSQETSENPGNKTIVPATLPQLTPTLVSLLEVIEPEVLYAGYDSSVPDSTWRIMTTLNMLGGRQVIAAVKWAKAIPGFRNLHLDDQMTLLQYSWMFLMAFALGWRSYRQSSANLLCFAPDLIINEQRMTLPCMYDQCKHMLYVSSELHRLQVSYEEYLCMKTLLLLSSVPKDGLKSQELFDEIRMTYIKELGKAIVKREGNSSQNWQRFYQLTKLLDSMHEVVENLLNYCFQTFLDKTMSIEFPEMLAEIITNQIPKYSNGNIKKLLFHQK
Assay [6] has the same target. As to the kind of experiment: GR-EFC Redistribution (AID 451; calls by dose curve; note: potency is the fitted concentration of half-maximal effect). The conditions noted are these: CHO-K1 GR-EFC translocation, beta-gal luminescence, 2 h. The essentials: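 CHO-K1 cells stably expressing nuclear-localized β-gal enzyme acceptor and GR fused C-terminally to the enzyme donor fragment; ligand-driven nuclear translocation restores β-gal by complementation. Compounds titrated up to 46 uM final, 2 h at 37 °C; luminescence read.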

Assay [7] has as its target Mitogen-activated protein kinase 10 (Mus musculus) (UniProt Q61831). As to the kind of experiment: JNK3 AlphaScreen Assay (AID 530).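 Note: kinase came from lysate of stimulated human HepG2 cells; % is set by controls: 0 for no effect and ±100 for the full control effect.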 The conditions noted are these: JNK3 lysate, c-Jun phosphorylation; series mostly up to 57.1 µM. In outline: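 JNK3 came from HepG2 lysates pre-activated with IL-1beta and TNF-alpha and phosphorylated biotinylated GST-cJun (1-79) at 10 uM ATP, pH 7.6, room temperature. Compounds were titrated. AlphaScreen signal used anti-phospho-cJun (Ser73) antibody.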

Assay [8] deals with Cytochrome P450 3A4 (Homo sapiens) (UniProt P08684). As to the kind of experiment: qHTS Assay for Activators of Cytochrome P450 3A4 (AID 885; active = well fitted curve in the direction sought with a large enough effect; an effect the other way counts as inactive or inconclusive; note: nearly all actives have a fitted effect of over 65% in size). Particulars: recombinant CYP3A4, Luciferin-PPXE luminescence, 60 min; series mostly up to 57.1 µM. The essentials:
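Steps: enzyme/substrate mix dispensed; compound added, 10 min RT; NADPH regeneration solution added, 60 min RT; luciferin detection buffer stops reaction; 20 min later luminescence measured.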

Assay [9] can be described thus: Confirmation and Secondary Assay for Modulators of Hemoglobin Beta Chain Splicing at IVS2 654 locus (AID 910; active = well fitted curve in the direction sought with a large enough effect; an effect the other way counts as inactive or inconclusive;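 note: per-well total GFP intensity by laser scanning cytometry after 2-day treatment; % of control where 0% means no effect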). The conditions noted are these: HeLa EGFP-654 splicing reporter, GFP fluorescence, 48 h; series mostly up to 38.3 µM. The essentials:
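HeLa cells stably carrying EGFP interrupted by mutant beta-globin IVS2-654 intron (CMV-driven) were treated with compound for 2 days at 37C; corrected splicing was scored as total peak GFP intensity per well (488 nm excitation, 500-520 nm emission).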

Assay [10] is described as follows: Confirmation and Secondary Assay for Modulators of Hemoglobin Beta Chain Splicing at IVS2 705 locus (AID 930; active = well fitted curve in the direction sought with a large enough effect; an effect the other way counts as inactive or inconclusive;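 note: HeLa cells stably expressing the EGFP-705 splicing reporter; % of control where 0% means no effect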). The conditions noted are these: HeLa EGFP-705 splicing reporter, GFP fluorescence, 48 h; series mostly up to 38.3 µM. In outline: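 Splice-correction reporter: EGFP cDNA split by beta-globin intron 2 bearing the 705 mutation, stably in HeLa. Compound incubation 2 days, 37C; fluorescent objects 5-250 µm summed per well.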

Assay [11] is described as follows: qHTS Assay for Lipid Storage Modulators (AID 1519; calls by dose curve). Particulars: Drosophila S3 cells, BODIPY lipid droplet/cell ratio, laser cytometry, cells loaded with oleic acid; for activity change, negative = inhibition: at 57.5 µM (top of the series). The essentials: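 Cells seeded at 5,000 per well were treated with compounds over a concentration series and loaded with oleic acid (400 uM, as added). Lipid droplet fluorescence (488 nm excitation, 500-530 nm channel) was read by laser-scanning cytometry and normalized to 20 uM Triacsin C.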

Assay [12] has as its target Ubiquitin carboxyl-terminal hydrolase 1 (Homo sapiens) (UniProt O94782). Nature of the assay: Inhibitors of USP1/UAF1: Pilot qHTS (AID 504865; active = well fitted curve in the direction sought with a large enough effect; an effect the other way counts as inactive or inconclusive;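 note: rhodamine fluorescence freed from ubiquitin-rhodamine substrate followed over time; top concentration of the series differs between compounds; % is set by controls: 0 for no effect and ±100 for the full control effect; nearly all actives have a fitted effect of over 35% in size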). Particulars: purified USP1/UAF1, Ub-rhodamine cleavage fluorescence; series mostly up to 54.9 µM. In outline: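 USP1/UAF1 complex (1nM) preincubated with compound 15 min at room temperature, then Ub-Rho substrate (150nM final) added. Fluorescence read kinetically at 480/540 nm, 6 reads every 60 seconds. Buffer: 50mM HEPES pH 7.8, 0.5mM EDTA, 0.1 mg/ml BSA, 1mM TCEP, 0.01% Tween-20.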

A short description of assay [13]: Primary qHTS for small molecule stabilizers of the endoplasmic reticulum resident proteome: Secreted ER Calcium Modulated Protein (SERCaMP) assay (AID 1508630; active = well fitted curve in the direction sought with a large enough effect; an effect the other way counts as inactive or inconclusive; note: % is set by controls: 0 for no effect and ±100 for the full control effect). The conditions noted are these: SH-SY5Y GLuc-SERCaMP (Gaussia luciferase released on ER calcium loss) secretion, thapsigargin, luminescence; series mostly up to 38.4 µM. The essentials: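 GLuc-SERCaMP-expressing SH-SY5Y cells, pretreated 16 h with compound, are challenged with thapsigargin to empty ER calcium stores; after 4 h, coelenterazine is added directly to the medium and luminescence is imaged.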

Assay [14] has as its target 3',5'-cyclic-AMP phosphodiesterase 4B (Homo sapiens) (UniProt Q07343). Nature of the assay: qHTS Assay for Inhibitors of PDE-IV (AID 607; active = well fitted activation curve with a large enough effect in the main read-out, with a control signal flat, not every such curve was filed as active; note: % of control where 0% means no effect). The conditions noted are these: HEK293 ACTOne CNG channel cells, membrane potential fluorescence; series mostly up to 22.9 µM. The essentials: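 The readout is membrane depolarisation from a cAMP-sensing CNG channel, detected with a potential dye at ex 535/em 590. Cells were HEK293-derived (endogenous PDE-IV) at 1000 cells/well, titrated up to 22.9 uM final.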

Assay [15] concerns the target Cytochrome P450 2D6 (Homo sapiens) (UniProt P10635). As to the kind of experiment: qHTS Assay for Inhibitors and Substrates of Cytochrome P450 2D6 (AID 891; active = well fitted curve in the direction sought with a large enough effect; an effect the other way counts as inactive or inconclusive; note: potency is the fitted concentration of half-maximal effect; nearly all actives have a fitted effect of over 60% in size). The conditions noted are these: recombinant CYP2D6, luciferin-ME EGE luminescence; series mostly up to 57.1 µM. The essentials:
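Human CYP2D6 (5 nM) with 30 uM Luciferin-ME EGE (at Km) in 100 mM KPO4, compound preincubated 10 min, then NADPH regeneration system for 60 min at room temperature. Luciferin read by luminescence; normalized to 1.43 uM quinidine.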

Assay [16] can be described thus: AP1 Signaling Pathway (AID 357). Note: % is set by controls: 0 for no effect and ±100 for the full control effect. Particulars: ME-180 AP-1-bla reporter, EGF-induced, beta-lactamase ratio, 5 h; at 7.69 µM (top of the series) unless noted. In outline: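 Cells are seeded overnight, exposed to compound titrations and an EC50 level of EGF for 5 hours at 37 °C, then loaded with CCF4 dye for 2.5 hours. Beta-lactamase activity under the AP-1 element is read as a blue/green ratio.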

Assay [17] is described as follows: qHTS Assay for Identification of Small Molecule Agonists for Hypoxia Response Element Signaling Pathway (AID 914; active = well fitted activation curve with a large enough effect in the signal ratio, with a control signal flat, not every such curve was filed as active; the % refers to the signal ratio; note: % of control where 0% means no effect). Particulars: ME-180 (cervical carcinoma) HRE-bla reporter, beta-lactamase ratio, CoCl2, 17 h; activation: stronger effect = higher value. The essentials:
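Cells were plated overnight, pin-dosed with compound in a titration series, co-stimulated with EC50 CoCl2 and incubated 17 hours at 37 degrees Celsius. CCF4 substrate was then loaded, and AC50 values came from the 460nm/530nm ratio.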

Where [18] appears, read: measured here: cell count channel max response.
Where [19] appears, read: measured here: lipid channel max response.

Molecules are shown by their SMILES. Results filed as inconclusive are left out. The source made the active and inactive calls. Unless noted, calls come from the whole dose curve; as a rule, active = well fitted curve in either direction with a large enough effect (not every such curve was filed as active); inconclusive = small, poorly fitted or top-dose-only effect, or another doubt; inactive = flat fitted curve, though single readings scatter.

Sequence of Cytochrome P450 1A2 (Homo sapiens) (P05177 whole entry, looked up): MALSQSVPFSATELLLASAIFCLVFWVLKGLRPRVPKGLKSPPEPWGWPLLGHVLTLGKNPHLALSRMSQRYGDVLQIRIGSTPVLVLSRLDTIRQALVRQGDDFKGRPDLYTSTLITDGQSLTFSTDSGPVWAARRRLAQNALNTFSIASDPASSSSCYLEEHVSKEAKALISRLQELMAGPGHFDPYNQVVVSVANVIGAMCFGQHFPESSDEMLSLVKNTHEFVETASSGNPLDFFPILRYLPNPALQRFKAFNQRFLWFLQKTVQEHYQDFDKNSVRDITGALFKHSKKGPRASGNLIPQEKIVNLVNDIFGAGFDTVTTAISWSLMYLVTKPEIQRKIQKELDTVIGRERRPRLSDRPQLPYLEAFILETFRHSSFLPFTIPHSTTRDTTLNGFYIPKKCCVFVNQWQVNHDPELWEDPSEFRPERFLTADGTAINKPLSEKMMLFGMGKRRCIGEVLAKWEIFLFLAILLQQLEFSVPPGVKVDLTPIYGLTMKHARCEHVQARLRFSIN
Sequence of 3',5'-cyclic-AMP phosphodiesterase 4B (Homo sapiens) (Q07343 whole entry, looked up): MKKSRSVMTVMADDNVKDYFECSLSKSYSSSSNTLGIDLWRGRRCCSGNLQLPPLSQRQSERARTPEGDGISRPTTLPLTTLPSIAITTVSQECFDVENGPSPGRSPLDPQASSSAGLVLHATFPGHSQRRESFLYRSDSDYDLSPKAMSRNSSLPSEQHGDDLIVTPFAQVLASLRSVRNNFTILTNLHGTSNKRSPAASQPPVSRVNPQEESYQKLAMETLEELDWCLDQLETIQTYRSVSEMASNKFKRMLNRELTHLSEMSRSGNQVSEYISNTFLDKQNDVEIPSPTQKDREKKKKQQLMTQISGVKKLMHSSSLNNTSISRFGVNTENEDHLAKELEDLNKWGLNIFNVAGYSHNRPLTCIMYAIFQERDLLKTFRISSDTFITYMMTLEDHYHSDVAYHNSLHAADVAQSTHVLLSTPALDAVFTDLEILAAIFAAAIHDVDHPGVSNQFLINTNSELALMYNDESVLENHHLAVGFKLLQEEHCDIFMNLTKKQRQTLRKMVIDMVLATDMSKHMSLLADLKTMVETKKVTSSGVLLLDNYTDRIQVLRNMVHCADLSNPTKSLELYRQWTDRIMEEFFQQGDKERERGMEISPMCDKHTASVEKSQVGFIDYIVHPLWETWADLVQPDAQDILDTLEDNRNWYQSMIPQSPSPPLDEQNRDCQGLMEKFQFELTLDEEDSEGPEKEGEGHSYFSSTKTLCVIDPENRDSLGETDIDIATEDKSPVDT
Sequence of Cytochrome P450 3A4 (Homo sapiens) (P08684 whole entry, looked up): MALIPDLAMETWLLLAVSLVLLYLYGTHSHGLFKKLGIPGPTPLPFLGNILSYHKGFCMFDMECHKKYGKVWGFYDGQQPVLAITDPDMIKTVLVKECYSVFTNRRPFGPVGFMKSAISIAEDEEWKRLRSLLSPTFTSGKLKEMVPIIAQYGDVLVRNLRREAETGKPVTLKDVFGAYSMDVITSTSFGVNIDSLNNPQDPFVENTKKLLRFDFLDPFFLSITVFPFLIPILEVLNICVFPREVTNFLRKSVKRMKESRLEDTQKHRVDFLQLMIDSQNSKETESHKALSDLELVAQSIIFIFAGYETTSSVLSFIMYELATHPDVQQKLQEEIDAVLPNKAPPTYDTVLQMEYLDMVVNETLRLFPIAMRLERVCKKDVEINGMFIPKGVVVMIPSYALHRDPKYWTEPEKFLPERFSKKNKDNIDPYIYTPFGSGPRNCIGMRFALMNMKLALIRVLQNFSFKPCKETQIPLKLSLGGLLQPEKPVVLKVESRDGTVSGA
Sequence of Cytochrome P450 2D6 (Homo sapiens) (P10635 whole entry, looked up): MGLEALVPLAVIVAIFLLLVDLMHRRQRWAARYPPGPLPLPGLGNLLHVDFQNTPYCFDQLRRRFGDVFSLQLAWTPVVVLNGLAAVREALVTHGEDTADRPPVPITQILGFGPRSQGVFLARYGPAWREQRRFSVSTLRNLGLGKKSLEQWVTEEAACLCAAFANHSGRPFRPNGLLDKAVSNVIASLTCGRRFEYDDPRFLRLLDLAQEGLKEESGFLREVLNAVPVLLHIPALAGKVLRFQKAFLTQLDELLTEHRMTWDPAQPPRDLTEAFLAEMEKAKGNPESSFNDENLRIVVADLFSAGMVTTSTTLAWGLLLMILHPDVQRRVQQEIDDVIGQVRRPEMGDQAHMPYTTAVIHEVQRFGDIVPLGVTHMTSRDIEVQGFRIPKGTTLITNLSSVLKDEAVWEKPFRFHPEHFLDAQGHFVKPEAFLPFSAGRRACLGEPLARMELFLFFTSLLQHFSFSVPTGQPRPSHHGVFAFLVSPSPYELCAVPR
Sequence of Ubiquitin carboxyl-terminal hydrolase 1 (Homo sapiens) (O94782 whole entry, looked up): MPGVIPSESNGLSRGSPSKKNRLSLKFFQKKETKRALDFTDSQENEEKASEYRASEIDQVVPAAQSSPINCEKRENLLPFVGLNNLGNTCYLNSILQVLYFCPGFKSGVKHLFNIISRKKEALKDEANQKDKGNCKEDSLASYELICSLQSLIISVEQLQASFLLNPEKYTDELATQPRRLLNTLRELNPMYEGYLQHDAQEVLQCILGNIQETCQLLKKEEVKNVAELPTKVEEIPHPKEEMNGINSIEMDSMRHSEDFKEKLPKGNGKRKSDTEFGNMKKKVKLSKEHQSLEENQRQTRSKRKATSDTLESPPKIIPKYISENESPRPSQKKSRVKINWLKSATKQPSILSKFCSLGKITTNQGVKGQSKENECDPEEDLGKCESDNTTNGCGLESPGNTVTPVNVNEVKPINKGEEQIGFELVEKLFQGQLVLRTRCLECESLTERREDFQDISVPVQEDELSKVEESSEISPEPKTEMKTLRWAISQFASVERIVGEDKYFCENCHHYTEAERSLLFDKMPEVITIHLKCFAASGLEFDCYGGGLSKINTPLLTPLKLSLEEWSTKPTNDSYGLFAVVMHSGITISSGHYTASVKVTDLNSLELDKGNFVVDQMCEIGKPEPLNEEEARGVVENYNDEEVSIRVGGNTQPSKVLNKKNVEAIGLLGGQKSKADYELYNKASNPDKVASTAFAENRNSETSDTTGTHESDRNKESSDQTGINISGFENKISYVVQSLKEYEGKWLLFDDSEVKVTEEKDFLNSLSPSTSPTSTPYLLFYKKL

Consider `CN(C)C(=O)c1ccc(-c2nc(NCc3ccccc3)c3ccccc3n2)cc1`, for which the Potency in assay [1] was > 11.4 µM (inactive); in assay [2] it was 15.8 µM (active); in [5] it was > 46 µM (inactive); in assay [6] it was > 46 µM (inactive). Besides, the activity change, negative = inhibition in [3] is 16% (inactive); in [11] it was 10.9% (inactive). The activity, negative = inhibition in [4] was -21.7% (inactive). Also, the Potency entry in assay [7], in [8], in [9] and in assay [12] was “inactive” in each case. Further, the result in assay [10] and in [13] was inactive. Also, the figures for the max response in [11] (setting [18]) and in [11] (setting [19]) were 6.91% and 16.5%, respectively.
As to `CS(=O)(=O)N1CCC2(CC1)CN(c1ccccc1)C2`, the Potency is > 11.4 µM (inactive) in assay [1], 20 µM (active) in assay [2], > 46 µM (inactive) in assay [6] and 1.26 µM (active) in assay [15]. Besides, the activity change, negative = inhibition in assay [3] was 24.3% (inactive); in [11] it was 0.887% (inactive). Further, the activity, negative = inhibition in [4] is -8.44% (inactive). In addition, the Potency entry in assay [7] and in [14] was “inactive” in each case. The max response in [11] (setting [18]) was determined as 14%; in [11] (setting [19]) it was 17.6%. Further, the result in assay [13] was inactive.
On to `COc1ccccc1CN1CCC2(CC1)CCN(C(=O)c1cccc(F)c1)CC2`, for which the Potency in assay [1] was > 11.4 µM (inactive); in [6] it was > 46 µM (inactive). The activity change, negative = inhibition in [16] is -13% (inactive); in [11], 2.42% (inactive). The Potency entry in assay [7] and in assay [14] was “inactive” in each case. Moreover, the activation in assay [17] was 21.3% (inactive). The max response in [11] (setting [18]) is -4.91%; in assay [11] (setting [19]), -3.6%. For the same compound, the outcome in [13] was inactive.
As to `O=C(c1csnn1)N1CCC2(CCCN(c3ccncc3)C2)CC1`, the results for the Potency in assay [1] and in assay [6] were > 11.4 µM (inactive) and > 46 µM (inactive), respectively. The activity change, negative = inhibition in assay [16] is -17.6% (inactive); in [11] it was -0.384% (inactive). Moreover, the activity, negative = inhibition in assay [4] is -10.5% (inactive). Moreover, the Potency result in [7] and in assay [14] was “inactive” each time. The max response in assay [11] (setting [18]) is 0.465%; in [11] (setting [19]), -0.685%. Moreover, the result in [13] was inactive.
Regarding `Cn1cccc1C(=O)N1CCC2(CCN(Cc3ccccc3)CC2)CC1`, the Potency is > 11.4 µM (inactive) in [1], > 46 µM (inactive) in assay [6] and 7.94 µM (active) in [15]. Moreover, the activity change, negative = inhibition in [16] was -1.12% (inactive); in assay [11] it was 4.86% (inactive). The activity, negative = inhibition in assay [4] was 4.92% (inactive). Besides, the Potency result in [7] and in assay [14] was “inactive” each time. Moreover, the max response is 16.4% in [11] (setting [18]) and 22.8% in assay [11] (setting [19]). In [13], the result was inactive.
As for `CCNc1ncc2ncc(=O)n(C[C@H]3CCCO3)c2n1`, the Potency in [1] is > 11.4 µM (inactive); in assay [2], 10 µM (active); in [5], > 9.22 µM (inactive); in assay [6] it was > 46 µM (inactive). For the same compound, the activity change, negative = inhibition in [3] is -20% (inactive); in [11], 1.57% (inactive). For the same compound, the Potency entry in assay [7] was “inactive”. Further, the max response turned out to be 16.3% in assay [11] (setting [18]) and 17.2% in assay [11] (setting [19]). In assay [13], the result was inactive.
With `COC(=O)N1CCC2(CCCN(C(=O)Nc3cccc(C#N)c3)C2)CC1`, the Potency in assay [1] is > 11.4 µM (inactive); in assay [6], > 46 µM (inactive). The activity change, negative = inhibition in [16] was -0.449% (inactive); in assay [11], 4.6% (inactive). Besides, the Potency result in assay [7], in assay [14] and in assay [8] was “inactive” in each case. Also, the max response in assay [11] (setting [18]) is 16%; in assay [11] (setting [19]) it was 23.7%. Besides, in [13], the outcome was inactive.
In the case of `O=C(c1cccc(F)c1)N1CCC2(CC1)CN(c1ccccn1)C2`, the Potency was > 11.4 µM (inactive) in assay [1] and > 46 µM (inactive) in assay [6]. In addition, the results for the activity change, negative = inhibition in [16] and in [11] were 6.77% (inactive) and 6.42% (inactive), respectively. In addition, the activity, negative = inhibition in assay [4] is -12.3% (inactive). The Potency result in assay [14] is “inactive”. For the same compound, the max response in assay [11] (setting [18]) came out at 17.7%; in [11] (setting [19]), 16%. Besides, the result in [13] was inactive.
